Measured values reported in PubChem BioAssay (Tox21).
Inconclusive results are not listed. Active and inactive are the calls of the source. Calls come from the whole dose curve; as a rule, active = well fitted curve in the direction sought with a large enough effect in the repeat runs; inconclusive = weak or mixed curves; inactive = no such curve, though single readings can be large; an effect the other way counts as inactive or inconclusive.

What was measured:
[1] = A CellTox Green Cytotoxicity Assay to monitor cytotoxicity in HepG2 cells - 16 hour (AID 1224876); note: nearly all actives have a fitted effect of over 45% in size
How it was run: (§1)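 HepG2 cells were seeded together with the CellTox Green dye at 600 cells/well, left 5 h at 37 C/5% CO2, then given compounds in DMSO. Fluorescence from dye bound to dead-cell DNA was read repeatedly over 40 h of treatment at 37 C.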

[2] = qHTS RealTime-Glo MT Cell Viability Assay in HepG2 cells - 32 hour (AID 1224877); note: nearly all actives have a fitted effect of over 55% in size
How it was run: (§2)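 HepG2 suspension premixed with RealTime-Glo reagents is plated at 600 cells per well and left 5 h at 37 C/5% CO2. Compounds in DMSO then go in, and bioluminescence reflecting viable cell number is recorded over 40 h.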

[3] = A CellTox Green Cytotoxicity Assay to monitor cytotoxicity in HepG2 cells - 24 hour (AID 1224878); note: nearly all actives have a fitted effect of over 45% in size
How it was run: as §1

[4] = A CellTox Green Cytotoxicity Assay to monitor cytotoxicity in HepG2 cells - 40 hour (AID 1224879); note: nearly all actives have a fitted effect of over 40% in size
How it was run: as §1

[5] = qHTS RealTime-Glo MT Cell Viability Assay in HEK293 cells - 0 hour (AID 1224880); note: top concentration of the series differs between compounds; nearly all actives have a fitted effect of over 45% in size
How it was run: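 HEK293 cells mixed with RealTime-Glo reagents (NanoLuc plus cell-permeant prosubstrate) at 600 cells/well, preincubated 5 h at 37 C/5% CO2, then given 23 nL compound in DMSO. Nonlytic luminescence from viable cells was read at 0, 8, 16, 24, 32 and 40 h.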

[6] = A CellTox Green Cytotoxicity Assay to monitor cytotoxicity in HEK293 cells - 32 hour (AID 1224881); note: nearly all actives have a fitted effect of over 40% in size
How it was run: (§3)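 HEK293 cells premixed with CellTox Green dye were seeded at 600 cells/well and left 5 h at 37 C/5% CO2 before pin transfer of 23 nL compound in DMSO. Fluorescence from dye bound to dead-cell DNA was read during 40 h treatment.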

[7] = A CellTox Green Cytotoxicity Assay to monitor cytotoxicity in HepG2 cells - 0 hour (AID 1224882); note: nearly all actives have a fitted effect of over 35% in size
How it was run: as §1

[8] = A CellTox Green Cytotoxicity Assay to monitor cytotoxicity in HepG2 cells - 32 hour (AID 1224883); note: nearly all actives have a fitted effect of over 50% in size
How it was run: as §1

[9] = A CellTox Green Cytotoxicity Assay to monitor cytotoxicity in HEK293 cells - 8 hour (AID 1224884); note: nearly all actives have a fitted effect of over 35% in size
How it was run: as §3

[10] = qHTS RealTime-Glo MT Cell Viability Assay in HepG2 cells - 16 hour (AID 1224885); note: nearly all actives have a fitted effect of over 50% in size
How it was run: as §2
% is set by controls: 0 for no effect and ±100 for the full control effect.

C/C=C(\C)C(=O)OCC/C=C\CC
inactive: Potency [1] | outcome [2] | Potency [3] | Potency [4] | outcome [5] | Potency [6] | Potency [7] | Potency [8] | Potency [9] | outcome [10]

CCOC(=O)CC#N
inactive: Potency [1] | outcome [2] | Potency [3] | Potency [4] | outcome [5] | Potency [6] | Potency [7] | Potency [8] | Potency [9] | outcome [10]

CC(=O)N(CC(O)CO)c1c(I)c(C(=O)NCC(O)CO)c(I)c(C(=O)NCC(O)CO)c1I (stereo unspecified)
inactive: Potency [1] | outcome [2] | Potency [3] | Potency [4] | outcome [5] | Potency [6] | Potency [7] | Potency [8] | Potency [9]

CN(C)CCOCCN(C)CCO
inactive: Potency [1] | outcome [2] | Potency [3] | Potency [4] | outcome [5] | Potency [6] | Potency [7] | Potency [8] | Potency [9] | outcome [10]

BrC/C=C/CBr
inactive: cytotoxicity increase [1] -13.9% [at 15.8 µM] | activity change, negative = cytotoxic [2] -0.147% [at 15.8 µM] | cytotoxicity [3] -16.1% [at 15.8 µM] | cytotoxicity increase [4] -17.2% [at 15.8 µM] | activity change, negative = cytotoxicity [5] -1.92% [at 15.8 µM] | cytotoxicity increase [6] -1.01% [at 15.8 µM] | cytotoxicity [7] -11.8% [at 15.8 µM] | cytotoxicity increase [8] -16.5% [at 15.8 µM] | cytotoxicity increase [9] 1.66% [at 15.8 µM]

Nc1ccc(S(=O)(=O)Nc2ccccn2)cc1
inactive: Potency [1] | outcome [2] | Potency [3] | Potency [4] | outcome [5] | Potency [6] | Potency [7] | Potency [8] | Potency [9]

CCCCCCCCCCC
inactive: Potency [1] | outcome [2] | Potency [3] | Potency [4] | outcome [5] | Potency [6] | Potency [7] | Potency [8] | Potency [9] | outcome [10]

Nc1ccc(S(=O)(=O)NC(=O)c2ccccc2)cc1
inactive: Potency [1] | outcome [2] | Potency [3] | Potency [4] | outcome [5] | Potency [6] | Potency [7] | Potency [8] | Potency [9]

NC(=O)NNC(N)=O
inactive: Potency [1] | outcome [2] | Potency [3] | Potency [4] | outcome [5] | Potency [6] | Potency [7] | Potency [8] | Potency [9] | outcome [10]

CC(C)c1ccccc1O
inactive: Potency [1] | outcome [2] | Potency [3] | Potency [4] | outcome [5] | Potency [6] | Potency [7] | Potency [8] | Potency [9] | outcome [10]

CCCCOC(=O)C(=O)OCCCC
inactive: Potency [1] | outcome [2] | Potency [3] | Potency [4] | outcome [5] | Potency [6] | Potency [7] | Potency [8] | Potency [9] | outcome [10]

CN[C@@H]1[C@@H](O)[C@@H](O[C@@H]2[C@H](O)[C@H](O[C@H]3OC(CN)=CC[C@H]3N)[C@@H](N)C[C@H]2N)OCC1(C)O (stereo partly specified)
inactive: Potency [1] | outcome [2] | Potency [3] | Potency [4] | outcome [5] | Potency [6] | Potency [7] | Potency [8] | Potency [9]

CCC(C)N (stereo unspecified)
inactive: Potency [1] | outcome [2] | Potency [3] | Potency [4] | outcome [5] | Potency [6] | Potency [7] | Potency [8] | Potency [9] | outcome [10]

CCN1CN(CC)CN(CC)C1
inactive: Potency [1] | outcome [2] | Potency [3] | Potency [4] | outcome [5] | Potency [6] | Potency [7] | Potency [8] | Potency [9]

NC(=O)C1(N2CCCCC2)CCN(CCCC(=O)c2ccc(F)cc2)CC1
inactive: Potency [1] | outcome [2] | Potency [3] | Potency [4] | outcome [5] | Potency [6] | Potency [7] | Potency [8] | Potency [9] | outcome [10]

CC(C)CCCC(C)CC=O (stereo unspecified)
inactive: Potency [1] | outcome [2] | Potency [3] | Potency [4] | outcome [5] | Potency [6] | Potency [7] | Potency [8] | Potency [9] | outcome [10]

CCS(=O)(=O)CCn1c([N+](=O)[O-])cnc1C
inactive: Potency [1] | outcome [2] | Potency [3] | Potency [4] | outcome [5] | Potency [6] | Potency [7] | Potency [8] | Potency [9] | outcome [10]

CCCCCCCCOC(C)=O
inactive: Potency [1] | outcome [2] | Potency [3] | Potency [4] | outcome [5] | Potency [6] | Potency [7] | Potency [8] | Potency [9] | outcome [10]

CCCCC/C=C/CC(=O)OC
inactive: Potency [1] | outcome [2] | Potency [3] | Potency [4] | outcome [5] | Potency [6] | Potency [7] | Potency [8] | Potency [9] | outcome [10]

Cc1nc([N+](=O)[O-])cn1-c1ccc([N+](=O)[O-])cc1
inactive: Potency [1] | outcome [2] | Potency [3] | Potency [4] | outcome [5] | Potency [6] | Potency [7] | Potency [8] | Potency [9]

CCN(CCC#N)c1ccccc1
inactive: Potency [1] | outcome [2] | Potency [3] | Potency [4] | outcome [5] | Potency [6] | Potency [7] | Potency [8] | Potency [9]

CC(C)(CO)[C@@H](O)C(=O)NCCCO
inactive: Potency [1] | outcome [2] | Potency [3] | Potency [4] | outcome [5] | Potency [6] | Potency [7] | Potency [8] | Potency [9] | outcome [10]

O=CN1CCOCC1
inactive: Potency [1] | outcome [2] | Potency [3] | Potency [4] | outcome [5] | Potency [6] | Potency [7] | Potency [8] | Potency [9] | outcome [10]

SCCSCCS
inactive: Potency [1] | outcome [2] | Potency [3] | Potency [4] | outcome [5] | Potency [6] | Potency [7] | Potency [8] | Potency [9]

CCNC(=O)/C=C/c1cccc(Br)c1
inactive: Potency [1] | outcome [2] | Potency [3] | Potency [4] | outcome [5] | Potency [6] | Potency [7] | Potency [8] | Potency [9] | outcome [10]
